Hit rate of the full screen: of about 330,000 compounds, about 4,100 (1.2%) were called active. Not shown: some 2% with an inconclusive outcome. This is one part of a sample in which actives are shown more often than they occur. Rule for the calls: active = max response of -50% or lower; inconclusive = between -30% and -50%; inactive = -30% or higher.
molecular target: Phosphatidylinositol 5-phosphate 4-kinase type-2 alpha (Homo sapiens) (UniProt P48426); experiment: qHTS for Inhibitors of phosphatidylinositol 5-phosphate 4-kinase (PI5P4K); settings: PI5P4Kalpha enzyme, ADP-Glo luminescence, 60 min; active compounds read low; note: value at the top dose of about 77 µM
Sequence (P48426 whole entry, looked up): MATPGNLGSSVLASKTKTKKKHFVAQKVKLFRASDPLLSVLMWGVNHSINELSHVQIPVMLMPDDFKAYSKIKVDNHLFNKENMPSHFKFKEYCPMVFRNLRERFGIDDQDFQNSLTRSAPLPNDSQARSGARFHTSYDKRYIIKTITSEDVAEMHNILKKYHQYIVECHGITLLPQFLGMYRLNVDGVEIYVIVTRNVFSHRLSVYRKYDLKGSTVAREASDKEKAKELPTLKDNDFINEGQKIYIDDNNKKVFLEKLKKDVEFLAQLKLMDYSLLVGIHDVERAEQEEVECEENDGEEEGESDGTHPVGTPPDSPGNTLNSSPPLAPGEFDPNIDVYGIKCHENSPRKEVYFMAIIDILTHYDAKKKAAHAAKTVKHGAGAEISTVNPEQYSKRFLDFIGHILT
In short: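 Reactions run in 0.038 M HEPES pH 7.4, 0.28 mM EGTA, 0.1% CHAPS and 5% DMSO, with PI5P4Kalpha, substrate, compound and 5 microM ATP final, one hour at room temperature. Readout is ADP-Glo luminescence.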
% is set by controls: 0 for no effect and ±100 for the full control effect.

| Structure (SMILES) | max response |
| --- | --- |
| CCCNC(=O)c1cc(C2CCCCN2S(=O)(=O)c2ccc(C#N)cc2)on1 (centres undefined) | 7.08% (inactive) |
| COc1ccc(NC(=O)CNC(=O)Cc2ccccc2)cc1OC | -2.31% (inactive) |
| COC(=O)[C@]12CCCCC=C1N(Cc1ccc(Cl)cc1Cl)C(=O)[C@H](CC(=O)NCc1cccc3ccccc13)C2 | 20.1% (inactive) |
| Cc1ccc(S(=O)(=O)/N=C2\C=C(NS(=O)(=O)c3ccc(C)cc3)C(=O)c3ccccc32)cc1 | -25.4% (inactive) |
| Nc1ccc2[nH]c(=S)sc2c1 | -73.9% (active) |
| O=C1C(Cl)=C(Oc2ccccc2)C(=O)c2ccccc21 | -95.6% (active) |
| O=C(NC1CCCC1)C1c2ccccc2OCC(=O)N1Cc1ccccc1 (centres undefined) | -0.138% (inactive) |
| COCCCNC(=O)c1cccc2c(-c3ccc(O)c(OC)c3)coc12 | 4.94% (inactive) |
| CCOC(=O)[C@]12CCCC=C1N(Cc1ccc(Cl)cc1Cl)C(=O)[C@H](CC(=O)N1CCCCC1)C2 | 12% (inactive) |
| Cc1ccc(NS(=O)(=O)c2ccc(N/N=C/c3ccccc3OCC(=O)O)c([N+](=O)[O-])c2)c(C)c1 | 0.282% (inactive) |
| CC(=O)N(CC1CCCO1)C1(C(=O)NC2CCCC2)CCCCC1 (centres undefined) | 8.44% (inactive) |
| CCCNC(=O)C1(C)CCN1C(=O)Cc1ccc(-c2ccccc2)cc1 (centres undefined) | -2.28% (inactive) |
| COc1ccc(CNc2nc3c(c(=O)[nH]c(=O)n3C)n2Cc2ccccc2)cc1 | 6.3% (inactive) |
| Cc1csc(NC(=O)Nc2ccccc2[N+](=O)[O-])n1 | 3.76% (inactive) |
| COC(=O)[C@@]12C[C@@H](CC(=O)N3CCCCC3)C(=O)N(Cc3ccc4c(c3)OCO4)C1=CCC(C)(C)C2 | -2.52% (inactive) |
| COc1ccc(/C=C(\C#N)C(=O)OCC(=O)N(C)C2CCS(=O)(=O)C2)cc1 (centres undefined) | 4.63% (inactive) |
| Cc1ccc(C(NC(=O)C2CCN(CCOc3ccc(Cl)cc3Cl)CC2)c2ccccn2)cc1 (centres undefined) | 5.45% (inactive) |
| O=c1[nH]n2c(-c3ccccc3)nc(O)c2c2ccccc12 | -2.92% (inactive) |
| O=[N+]([O-])c1ccc(CN2CC(N3CCC(c4ccccc4)CC3)CS2(=O)=O)cc1 (centres undefined) | 5.16% (inactive) |
| O=[n+]1c2c(n([O-])c3cc(Br)ccc31)CCC2 | -56.6% (active) |
| CCCOc1ccc(F)cc1-c1cc(C(=O)Nc2ccc(F)c(Cl)c2)[nH]n1 | -4.85% (inactive) |

| Structure (SMILES) | max response |
| --- | --- |
| CCC(c1nnnn1Cc1ccco1)N(Cc1cc2cc(OC)ccc2[nH]c1=O)C1CCCCC1 (centres undefined) | -18.4% (inactive) |
| O=C(CNC(=O)Cc1ccccc1)N=Nc1c(O)[nH]c2ccc(Br)cc12 | -6.57% (inactive) |
| CC(=O)Nc1ccc(S(=O)(=O)Oc2ccc(/C=N/N=C3/NC(=O)C(CC(=O)O)S3)cc2)cc1 (centres undefined) | -65% (active) |
| CCOC(=O)c1ccn(S(=O)(=O)c2ccc(C)cc2)c1-c1ccccc1 | 12.7% (inactive) |
| CC1(C(=O)NCc2ccc(F)c(F)c2)Cc2c(-c3ccc4c(c3)OCO4)ccnc2O1 (centres undefined) | 0.999% (inactive) |
| CCOC(=O)[C@]12CCCC=C1N(CCC1=CCCCC1)C(=O)[C@H](CC(=O)N1CCCCC1)C2 | -3.48% (inactive) |
| CC(Sc1nnnn1C)C(=O)NC(=O)NC1CCCCC1 (centres undefined) | -0.0816% (inactive) |
| CN1CCN(c2ccc(NC(=O)c3cc(Cl)c4c(c3)OCCO4)cc2)CC1 | 3.06% (inactive) |
| C[C@H]1CN([C@@H](C)CO)C(=O)CCCn2nncc2CO[C@@H]1CN(C)S(=O)(=O)c1cccc(C#N)c1 | 8.11% (inactive) |
| COc1cccc(NC(=O)NCCN2CCCCC2)c1 | 3.3% (inactive) |
| O=C(Nc1ccc(N2CCOCC2)cc1)c1cccc2c(-c3ccc(F)c(F)c3)coc12 | 5.02% (inactive) |
| O=C(CSc1nc2ccccc2s1)Nc1ccc(C(=O)O)cc1 | -69.8% (active) |
| N#Cc1c(-c2ccccc2)cc(-c2ccccc2)nc1SCC(=O)O | -13.7% (inactive) |
| Cc1cc(NC(=O)COc2ccc([N+](=O)[O-])cc2)no1 | -7.69% (inactive) |
| COC(=O)[C@]12CCCCC=C1N(CCC1=CCCCC1)C(=O)[C@H](CC(=O)N1CCSCC1)C2 | 6.76% (inactive) |
| COCCNC(=O)Nc1ccc2nc(-c3ccco3)c(-c3ccco3)nc2c1 | -88.9% (active) |
| CCc1nc2ccc(C(=O)Nc3cc(-c4ccccc4)ccc3OC)cn2c1N(CC)CC(=O)N(C)C | 1.18% (inactive) |
| CCc1c(-c2ccc(F)cc2)ncn1Cc1cccc(-c2ccccc2)c1 | -9.99% (inactive) |
| O=C(C[C@H]1C[C@@H]2c3cc(NC(=O)C4CCC4)ccc3O[C@@H]2[C@H](CO)O1)NC1CCCCC1 | -3.63% (inactive) |
| COc1cccc(CN(C)C(=O)CC[C@H]2O[C@@H](n3cnc4c(NC(=O)c5ccccc5)ncnc43)[C@H](O)[C@@H]2O)c1 | -6.93% (inactive) |
| Cc1ccc(Cn2c(C)nc3c(c2=O)c2nc4ccccc4nc2n3Cc2ccco2)cc1 | -62.3% (active) |

| Structure (SMILES) | max response |
| --- | --- |
| CCCCCCn1c(=O)n2n(c1=O)C[C@]1(OC(=O)NCc3ccc(OC)c(OC)c3)CN(S(=O)(=O)c3ccc(C)cc3)C[C@]1(O)C2 | 3.29% (inactive) |
| CC(=O)Nc1cccc(Nc2ccc(C#N)cc2)c1 | 1.81% (inactive) |
| CC1Cc2[nH][nH]c(=O)c2C(C2CC2)O1 (centres undefined) | 6.96% (inactive) |
| CC(C)(C)OC(=O)N1CCN(C(=O)c2[nH]c(C(F)(F)F)nc2-c2ccccc2)CC1 | 6.39% (inactive) |
| COc1ccc(NC(=O)c2sc(=O)n(Cc3ccc(S(=O)(=O)N(C)C)cc3)c2C)cc1 | -4.44% (inactive) |
| CC1(OC(=O)C2CCCC2)C(=O)C=C2C=C(c3ccc(C#N)cc3)OC=C2C1=O (centres undefined) | -76.4% (active) |
| CCc1nc2c(OCCc3cccc(OC)c3)cccn2c1N(C)C(=O)c1ccc(C)cc1 | 2.18% (inactive) |
| OC(c1ccc(Cl)c(F)c1)c1ncc(-c2ccccc2Cl)[nH]1 (centres undefined) | 10.9% (inactive) |
| Cc1nn(CC(=O)Nc2ccc3c(c2)OCO3)c(C)c1[N+](=O)[O-] | 1.6% (inactive) |
| O=c1[nH]n(-c2ccc([N+](=O)[O-])cc2)c(=O)c2ccccc12 | -53.6% (active) |
| Cc1cc(C)n2c(Nc3c(C)cccc3C)c(CCc3ccccc3)nc2n1 | 0.703% (inactive) |
| COc1cccc(-c2nc3nc(C)cc(C)n3c2NC2CCCCC2)c1 | -7.02% (inactive) |
| Cc1cc(NC(=O)Nc2ccccc2[N+](=O)[O-])no1 | -55.9% (active) |
| CCc1nnc(NS(=O)(=O)c2ccc(NC(=O)c3cccc(OC(F)(F)C(F)F)c3)cc2)s1 | -19.6% (inactive) |
| O=C1c2ccccc2-c2ccccc2NC1O (centres undefined) | -1.89% (inactive) |
| CCOC(=O)C1=CCC(c2ccc(F)cc2)N(S(=O)(=O)c2ccc(C)cc2)C1 (centres undefined) | 8.18% (inactive) |
| Cc1cccc(C)c1NC(=O)C(c1ccc(C(F)(F)F)cc1)n1c(=O)c(-c2ccco2)nc2ccccc21 (centres undefined) | -54% (active) |
| N=c1c2c3c(sc2ncn1N)CCCC3 | -4.92% (inactive) |
| Cc1ccc(C)c(C(O)c2ncc(-c3cccc4ccccc34)[nH]2)c1 (centres undefined) | -1.21% (inactive) |
| O=c1[nH]c(N2CCOCC2)nc2ccccc12 | -4.73% (inactive) |
| O=C(CSc1nnc(SCc2ccc(Cl)cc2)s1)N/N=C/c1ccccc1Cl | -9.79% (inactive) |

| Structure (SMILES) | max response |
| --- | --- |
| COCCNC(=O)C1C(=O)Nc2ccccc2C(=O)N1c1ccc2c(c1)OCCO2 (centres undefined) | 7.16% (inactive) |
| CSc1ncnc2c1ncn2CCCNCC(C)c1ccccc1 (centres undefined) | -2.55% (inactive) |
| COc1cccc(CNC(=O)COC(=O)CN2C(=O)NC3(CCCCC3C)C2=O)c1 (centres undefined) | -4.41% (inactive) |
| CC(C)Oc1cc(F)ccc1-c1cc(C(=O)Nc2cccc(Cl)c2)[nH]n1 | 0.377% (inactive) |
| COC(=O)C[C@H]1C=C[C@@H](NS(=O)(=O)c2ccc(C)cc2)[C@@H](CO)O1 | 0.772% (inactive) |
| O=C(N/N=C/c1cc(Br)c(O)c([N+](=O)[O-])c1)C(O)(c1ccccc1)c1ccccc1 | -58.4% (active) |
| COc1cc(Cn2c3ccc(NC(=O)CC(C)c4ccccc4)cc3c(=O)n2C)ccc1F (centres undefined) | 2.27% (inactive) |
| O=Cc1cn(CCOc2ccc(F)cc2)c2ccccc12 | 7.27% (inactive) |
| N#Cc1c2c(c(-c3ccccc3)[nH]c1=O)CCCC2 | -4.1% (inactive) |
| CCC(c1nnnn1Cc1ccco1)N(CCc1ccccc1)Cc1cc2ccc(OC)cc2[nH]c1=O (centres undefined) | -64.1% (active) |
| NC(=O)CSc1nnc(NC(=O)c2ccc3ccccc3c2)s1 | -9.56% (inactive) |
| CS(=O)(=O)c1ccc2nc(NC(=O)C3C4C=CC(C4)C3C(=O)O)sc2c1 (centres undefined) | -8.9% (inactive) |
| N#C/C(=C(/O)COc1cccc2ccccc12)c1nc2ccccc2[nH]1 | -15.3% (inactive) |
| NC(=O)c1c(NC(=O)CSc2nnc(-c3ccco3)n2N)sc2c1CCCC2 | -79.7% (active) |
| CCCOc1ccc(F)cc1-c1cc(C(=O)NCc2ccc(F)cc2)[nH]n1 | 3.63% (inactive) |
| CCCNC(=O)C1(C)CCCN(C(=O)c2oc3ccccc3c2C)C1 (centres undefined) | -7.4% (inactive) |
| O=[N+]([O-])c1cc(Cl)cc(/C=N/NC(=S)Nc2cc(S(=O)(=O)N3CCOCC3)ccc2Cl)c1O | -78.8% (active) |
| O=C(Nc1cccc2ccccc12)c1[nH]c(-c2ccccc2)c2c1C(=O)N(C1CC1)C2=O | -0.344% (inactive) |
| C[N+](C)(C)CCOP(=O)([O-])OC[C@H](O)CO | -87.3% (active) |
| CCCCNC(=O)CN1C(=O)NC(Cc2ccccc2)(Cc2ccccc2)C1=O | 0.277% (inactive) |
| COc1cc(O)c2c(=O)c3c(O)c(O)ccc3oc2c1OC | -7.12% (inactive) |
